Test results published in PubChem BioAssay (NCI).
This is part of a sample that, as a whole, favours compounds with a hit. Of some 83,000 tested, about 20% had one in any assay.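 Interpretation: 100, growth as untreated; towards 0, rising growth inhibition; 0, no net growth; 0 to -100, cell death. Compounds scoring below 10 were considered active.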 Values without a mark were called inactive. Calls of active or inactive are those of the source.

How the values were obtained:
Experiment in all cases: NCI-60 one-dose screen, 48 h (100 = growth as untreated, 0 = no growth, -100 = all killed)
Settings in all cases: 10 µM unless noted
NCI-H23 lung = tested on: NCI-H23 lung
NCI-H226 lung = tested on: NCI-H226 lung
NCI-H322M lung = tested on: NCI-H322M lung
HOP-62 NSCLC = tested on: HOP-62 NSCLC
NCI-H460 lung = tested on: NCI-H460 lung
HOP-92 NSCLC = tested on: HOP-92 NSCLC
NCI-H522 lung = tested on: NCI-H522 lung
A549/ATCC NSCLC = tested on: A549/ATCC NSCLC
786-0 renal = tested on: 786-0 renal
COLO 205 colon = tested on: COLO 205 colon

| Compound | growth (NCI-H23 lung) | growth (NCI-H226 lung) | growth (NCI-H322M lung) | growth (HOP-62 NSCLC) | growth (NCI-H460 lung) | growth (HOP-92 NSCLC) | growth (NCI-H522 lung) | growth (A549/ATCC NSCLC) | growth (786-0 renal) | growth (COLO 205 colon) |
| --- | --- | --- | --- | --- | --- | --- | --- | --- | --- | --- |
| CCN(CCN(C)C)C(=O)CNCc1cc(C(N)=O)ccn1 | 101% | 89.1% | 106% | 87% | 108% | 87.2% | 78.1% | 72.4% | 103% | 108% |
| c1cc[n+](Cc2c3ccccc3cc3c2ccc2ccccc23)cc1 | 16.9% | 26.3% | 53.9% | 23.7% | 42.8% | 25% | 18.4% | 63.7% | 38% | 2.06% (active) |
| CC(=O)OC1Oc2ccccc2-c2oc(=O)c(-c3cc4ccc(N(C)C)cc4oc3=O)cc21 (stereo not given) | 36.4% | 55% | 69.4% | 69.4% | 75.4% | -3.58% (active) | 6.65% (active) | 61.2% | 55.2% | 67.3% |
| CCCCCCCC(=O)SCC/C=C/[C@@H]1CC(=O)NCc2nc(co2)C2=N[C@@](C)(CS2)C(=O)N[C@@H](C(C)C)C(=O)O1 | -2.47% (active) | -10.4% (active) | -18.5% (active) | -6.6% (active) | 3.41% (active) | -15.5% (active) | -10.2% (active) | -2.81% (active) | 10.2% | -41.3% (active) |
| Cc1nc(N)sc1-c1ccnc(Nc2ccc(N3CCOCC3)cc2)n1 | 43.1% | 35.6% | 51.4% | 11.4% | 15.9% | 34.9% | 11.6% | 21.9% | 34.5% | 1.1% (active) |
| O=C(Nc1ccc(-c2ccnc(Nc3ccc(N4CCOCC4)cc3)n2)cc1)[C@@H]1CCCN1 | 65.6% | 48.6% | 67.6% | 33.6% | 50.7% | 50.2% | 48.3% | 45% | 40.3% | 44.6% |
| CCCCCCCCCCCC[n+]1ccccc1 | 8.58% (active) | 24.4% | 55.7% | -8.28% (active) | 3.69% (active) | -24.8% (active) | 1.19% (active) | 9.04% (active) | -16.8% (active) | -74% (active) |
| COc1ccc2c(CCC(c3ccccc3)c3ccccc3)c3[n+](cc2c1OC)CCc1cc2c(cc1-3)OCO2 | 0.765% (active) | 24.7% | 33.1% | 9.37% (active) | -3.4% (active) | -9.89% (active) | -0.122% (active) | 15.7% | 14.8% | -58.8% (active) |
| CCc1ccc(/C=C/c2ccc(O)c3ncccc23)[n+](C)c1 | 21% | 24.2% | 48.7% | 24.5% | 17.2% | 83.6% | 1.23% (active) | 18.3% | 89.4% | 70.9% |
| CN(c1ncccc1CNc1nc(Nc2ccc3c(c2)CC(=O)N3)ncc1C(F)(F)F)S(C)(=O)=O | -18.1% (active) | 8.79% (active) | -11.3% (active) | -13.3% (active) | -36.9% (active) | 2.42% (active) | -22.4% (active) | 2.18% (active) | 11.3% | -85.6% (active) |
| O=C(Nc1cccc([N+](=O)[O-])c1)c1ccc(Cl)c(Cl)c1 | 59.3% | 43.3% | 69.7% | 7.13% (active) | 77.6% | 51.6% | 60% | 68.3% | 67.4% | 89.7% |
| COc1ccc(S(=O)(=O)N(C(C)=O)c2ccccc2/C=C/c2cc[n+]([O-])cc2)cc1 | 32.7% | 80.6% | 39.2% | 10.5% | 3.49% (active) | 56.6% | -26.4% (active) | 17.5% | 26.7% | -36.6% (active) |
| Cc1nc(-c2cn3c(n2)-c2ccc(-c4cnn(C(C)(C)C(N)=O)c4)cc2OCC3)n(C(C)C)n1 | 54.5% | 32.7% | 2.09% (active) | 31.2% | 18.7% | 0.115% (active) | 36.1% | 8.09% (active) | 7.76% (active) | 13.5% |
| CNC(=O)c1ccc(Nc2ncc(C(F)(F)F)c(NCc3nccnc3N(C)S(C)(=O)=O)n2)cc1 | -16.8% (active) | 2.77% (active) | 1.99% (active) | -23.5% (active) | 0.647% (active) | -13.6% (active) | -25.2% (active) | -14.4% (active) | 8.71% (active) | -66.2% (active) |
| COc1ccc(Cc2cc(-c3ccccc3C)n[nH]c2=O)cc1 | 98.6% | 87.3% | 129% | 97.8% | 105% | 22.7% | 105% | 99.9% | 105% | 100% |
| COc1cc2c(cc1O)c(=O)n(CCN(C)C)c1c3cc4c(cc3ncc21)OCO4 | -19.1% (active) | -48.7% (active) | -5.9% (active) | -4.35% (active) | -14.8% (active) | -16.6% (active) | -37% (active) | -56% (active) | -54.5% (active) | 45.9% |
| Cc1[nH]n(C(N)=S)c(=O)c1N=Nc1ccc(S(=O)(=O)Nc2ccncn2)cc1 | 102% | 93.4% | 128% | 103% | 100% | 16.4% | 99.7% | 101% | 103% | 112% |
| COc1ccc(Nc2ncccc2NC(=O)c2cn(Cc3cccc(Oc4ccccc4)c3)nn2)cc1 | 91.8% | 93.8% | 82.9% | 106% | 96.5% | 99.6% | 77.8% | 80.2% | 102% | 102% |
| COc1cc(CCc2cc(NC(=O)c3ccc(N4C[C@@H](C)N[C@@H](C)C4)cc3)n[nH]2)cc(OC)c1 | 40.1% | 46.1% | 22.7% | 38.1% | 24.6% | 54.4% | 40.4% | 37.4% | 38.6% | 9.19% (active) |
| CN1CC[C@H](c2c(O)cc(O)c3c(=O)cc(-c4ccccc4Cl)oc23)[C@H](O)C1 | -17.3% (active) | 3.69% (active) | -5.32% (active) | -17.2% (active) | 3.22% (active) | -6.87% (active) | -23.9% (active) | 5.9% (active) | 7.41% (active) | -55% (active) |
| CC(N)C(Cc1ccccc1)c1ccc(Cl)cc1 (stereo not given) | 92.5% | 89.3% | 95.5% | 56.9% | 90.9% | 56.5% | 75.9% | 76.2% | 81% | 84.4% |
| Oc1ccc(/C=N/Nc2nnc(N/N=C/c3ccc(O)cc3O)c3ccccc23)c(O)c1 | -58.7% (active) | -39.5% (active) | -0.934% (active) | -31.6% (active) | -34.1% (active) | -35.8% (active) | -45.4% (active) | -58% (active) | -3.79% (active) | -23.8% (active) |
| O=C(NOCCO)c1ccc2cncn2c1Nc1ccc(I)cc1F | 18.8% | 56.7% | 24.1% | 35.7% | 74.7% | -19.6% (active) | 60.4% | 25.4% | 81.6% | 6.84% (active) |
| Cc1nn(-c2nc3ccccc3[nH]2)c2c1C(c1ccc(O)cc1)CC(=O)N2 (stereo not given) | 74.9% | 96.9% | 104% | 93.1% | 57.4% | 99.3% | 52% | 61.3% | 115% | 103% |
| O=C(Cc1ccc(-c2ccc(OCCN3CCOCC3)cc2)cn1)NCc1ccccc1 | 29% | 48.8% | 33.1% | -3.09% (active) | 2.01% (active) | 27.6% | -5.77% (active) | 4.91% (active) | 24.2% | -65.3% (active) |
